For 19 molecules, inhibition results are on record in ChEMBL document CHEMBL1961873, “Compounds: GSK PKIS; Assays: Nanosyn kinase panel” (2012).

Assay [1] addresses Death-associated protein kinase 1 (Homo sapiens) (UniProt P53355). The settings on record: at 1 µM.
The target in assay [2] is T1, Serine/threonine-protein kinase DCLK2 (Homo sapiens) (UniProt Q8N568).
T1 sequence (whole entry): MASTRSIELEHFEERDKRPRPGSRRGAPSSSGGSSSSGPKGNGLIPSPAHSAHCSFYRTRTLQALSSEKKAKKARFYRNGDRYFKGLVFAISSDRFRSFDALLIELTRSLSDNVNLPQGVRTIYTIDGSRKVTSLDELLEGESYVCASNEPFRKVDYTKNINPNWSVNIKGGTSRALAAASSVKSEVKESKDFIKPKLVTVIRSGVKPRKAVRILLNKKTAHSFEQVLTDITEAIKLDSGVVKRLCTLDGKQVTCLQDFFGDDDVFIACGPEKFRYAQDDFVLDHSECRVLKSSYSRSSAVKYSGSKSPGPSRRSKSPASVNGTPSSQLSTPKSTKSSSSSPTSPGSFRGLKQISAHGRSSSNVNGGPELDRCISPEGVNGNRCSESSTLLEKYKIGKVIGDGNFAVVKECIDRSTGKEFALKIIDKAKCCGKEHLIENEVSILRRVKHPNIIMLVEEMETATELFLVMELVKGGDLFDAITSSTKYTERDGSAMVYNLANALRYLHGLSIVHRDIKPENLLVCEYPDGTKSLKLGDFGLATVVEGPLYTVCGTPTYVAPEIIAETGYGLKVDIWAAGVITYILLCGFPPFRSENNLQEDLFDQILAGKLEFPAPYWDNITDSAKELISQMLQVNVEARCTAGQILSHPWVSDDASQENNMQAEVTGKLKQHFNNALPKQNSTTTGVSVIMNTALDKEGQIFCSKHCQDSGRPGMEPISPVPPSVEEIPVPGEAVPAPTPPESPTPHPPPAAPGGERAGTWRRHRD
As to conditions: at 0.1 µM.

In assay [3] the target is T1, Serine/threonine-protein kinase DCLK2 (Homo sapiens). As to conditions: at 1 µM.
Assay [4] addresses MAP kinase-activated protein kinase 2 (Homo sapiens) (UniProt P49137). The settings on record: at 0.1 µM.
The target is the same in assay [5]. As to conditions: at 1 µM.
Assay [6] deals with MAP kinase-activated protein kinase 3 (Homo sapiens) (UniProt Q16644). As to conditions: at 0.1 µM.
Assay [7] shares this target. As to conditions: at 1 µM.
Assay [8] has as its target Serine/threonine-protein kinase MARK1 (Homo sapiens) (UniProt Q9P0L2). As to conditions: at 0.1 µM.
Assay [9] shares this target. The settings on record: at 1 µM.
Assay [10] concerns the target MAP/microtubule affinity-regulating kinase 3 (Homo sapiens) (UniProt P27448). As to conditions: at 0.1 µM.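 Further: mean percent inhibition of MARK3 kinase activity, measured within the GSK PKIS screening panel.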

Chain of MAP kinase-activated protein kinase 2 (Homo sapiens) (P49137 whole entry, looked up): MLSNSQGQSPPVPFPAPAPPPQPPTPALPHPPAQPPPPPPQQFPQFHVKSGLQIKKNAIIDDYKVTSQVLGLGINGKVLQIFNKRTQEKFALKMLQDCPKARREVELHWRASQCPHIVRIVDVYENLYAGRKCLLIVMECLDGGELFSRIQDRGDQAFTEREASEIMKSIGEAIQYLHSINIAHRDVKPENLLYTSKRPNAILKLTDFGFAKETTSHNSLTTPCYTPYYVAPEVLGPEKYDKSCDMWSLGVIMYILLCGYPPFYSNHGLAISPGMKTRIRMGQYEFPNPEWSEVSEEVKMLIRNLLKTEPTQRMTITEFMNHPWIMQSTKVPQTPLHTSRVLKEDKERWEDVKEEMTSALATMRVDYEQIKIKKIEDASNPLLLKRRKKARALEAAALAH
Chain of MAP/microtubule affinity-regulating kinase 3 (Homo sapiens) (P27448 whole entry, looked up): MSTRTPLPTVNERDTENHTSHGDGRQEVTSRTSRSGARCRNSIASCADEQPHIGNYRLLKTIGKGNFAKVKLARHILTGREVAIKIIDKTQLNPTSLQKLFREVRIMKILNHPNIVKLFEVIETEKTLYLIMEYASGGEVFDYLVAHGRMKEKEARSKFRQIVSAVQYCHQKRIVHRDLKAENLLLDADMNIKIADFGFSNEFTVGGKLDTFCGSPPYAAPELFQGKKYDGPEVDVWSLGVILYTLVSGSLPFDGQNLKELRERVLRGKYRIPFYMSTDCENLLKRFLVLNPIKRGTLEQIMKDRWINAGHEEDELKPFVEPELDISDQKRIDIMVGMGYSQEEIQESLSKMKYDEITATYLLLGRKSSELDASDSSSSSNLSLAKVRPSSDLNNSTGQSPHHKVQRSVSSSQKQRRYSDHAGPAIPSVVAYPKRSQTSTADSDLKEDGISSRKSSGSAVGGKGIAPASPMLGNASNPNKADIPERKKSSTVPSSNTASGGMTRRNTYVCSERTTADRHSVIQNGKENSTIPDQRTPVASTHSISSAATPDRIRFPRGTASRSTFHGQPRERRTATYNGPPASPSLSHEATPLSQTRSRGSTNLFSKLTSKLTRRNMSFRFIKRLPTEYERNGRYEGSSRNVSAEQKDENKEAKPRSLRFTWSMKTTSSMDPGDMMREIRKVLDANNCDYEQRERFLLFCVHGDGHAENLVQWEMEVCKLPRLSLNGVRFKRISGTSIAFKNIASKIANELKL
Chain of Serine/threonine-protein kinase MARK1 (Homo sapiens) (Q9P0L2 whole entry, looked up): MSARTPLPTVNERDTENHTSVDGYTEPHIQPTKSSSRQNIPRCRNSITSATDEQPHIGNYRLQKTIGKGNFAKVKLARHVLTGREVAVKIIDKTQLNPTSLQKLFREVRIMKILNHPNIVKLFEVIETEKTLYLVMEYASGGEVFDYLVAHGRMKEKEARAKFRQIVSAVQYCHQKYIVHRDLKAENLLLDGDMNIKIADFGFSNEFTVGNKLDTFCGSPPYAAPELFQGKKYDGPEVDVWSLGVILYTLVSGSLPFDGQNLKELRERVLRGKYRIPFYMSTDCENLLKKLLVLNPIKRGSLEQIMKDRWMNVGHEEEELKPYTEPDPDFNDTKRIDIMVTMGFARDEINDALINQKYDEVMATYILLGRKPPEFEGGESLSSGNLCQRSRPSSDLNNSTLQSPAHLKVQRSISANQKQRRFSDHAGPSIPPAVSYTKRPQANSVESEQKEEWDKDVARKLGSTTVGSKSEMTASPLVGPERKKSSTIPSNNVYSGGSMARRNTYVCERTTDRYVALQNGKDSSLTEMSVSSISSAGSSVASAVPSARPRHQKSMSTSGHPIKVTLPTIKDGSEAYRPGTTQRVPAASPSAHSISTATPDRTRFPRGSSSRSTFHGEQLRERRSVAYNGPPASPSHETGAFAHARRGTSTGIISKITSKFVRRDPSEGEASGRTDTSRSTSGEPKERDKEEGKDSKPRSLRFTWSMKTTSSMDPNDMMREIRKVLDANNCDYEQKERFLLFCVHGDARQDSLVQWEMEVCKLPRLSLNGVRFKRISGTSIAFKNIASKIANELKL
Chain of MAP kinase-activated protein kinase 3 (Homo sapiens) (Q16644 whole entry, looked up): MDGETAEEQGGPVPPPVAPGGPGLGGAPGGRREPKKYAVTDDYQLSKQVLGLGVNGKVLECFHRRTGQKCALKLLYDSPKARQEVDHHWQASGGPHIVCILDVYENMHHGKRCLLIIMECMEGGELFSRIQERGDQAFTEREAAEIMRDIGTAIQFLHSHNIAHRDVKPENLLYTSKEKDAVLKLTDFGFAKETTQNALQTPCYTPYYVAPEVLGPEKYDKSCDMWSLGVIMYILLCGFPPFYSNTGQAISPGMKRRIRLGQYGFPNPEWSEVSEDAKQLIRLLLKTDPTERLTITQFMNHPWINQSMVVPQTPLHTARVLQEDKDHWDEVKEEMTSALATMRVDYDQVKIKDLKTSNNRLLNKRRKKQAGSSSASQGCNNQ
Chain of Death-associated protein kinase 1 (Homo sapiens) (P53355 whole entry, looked up): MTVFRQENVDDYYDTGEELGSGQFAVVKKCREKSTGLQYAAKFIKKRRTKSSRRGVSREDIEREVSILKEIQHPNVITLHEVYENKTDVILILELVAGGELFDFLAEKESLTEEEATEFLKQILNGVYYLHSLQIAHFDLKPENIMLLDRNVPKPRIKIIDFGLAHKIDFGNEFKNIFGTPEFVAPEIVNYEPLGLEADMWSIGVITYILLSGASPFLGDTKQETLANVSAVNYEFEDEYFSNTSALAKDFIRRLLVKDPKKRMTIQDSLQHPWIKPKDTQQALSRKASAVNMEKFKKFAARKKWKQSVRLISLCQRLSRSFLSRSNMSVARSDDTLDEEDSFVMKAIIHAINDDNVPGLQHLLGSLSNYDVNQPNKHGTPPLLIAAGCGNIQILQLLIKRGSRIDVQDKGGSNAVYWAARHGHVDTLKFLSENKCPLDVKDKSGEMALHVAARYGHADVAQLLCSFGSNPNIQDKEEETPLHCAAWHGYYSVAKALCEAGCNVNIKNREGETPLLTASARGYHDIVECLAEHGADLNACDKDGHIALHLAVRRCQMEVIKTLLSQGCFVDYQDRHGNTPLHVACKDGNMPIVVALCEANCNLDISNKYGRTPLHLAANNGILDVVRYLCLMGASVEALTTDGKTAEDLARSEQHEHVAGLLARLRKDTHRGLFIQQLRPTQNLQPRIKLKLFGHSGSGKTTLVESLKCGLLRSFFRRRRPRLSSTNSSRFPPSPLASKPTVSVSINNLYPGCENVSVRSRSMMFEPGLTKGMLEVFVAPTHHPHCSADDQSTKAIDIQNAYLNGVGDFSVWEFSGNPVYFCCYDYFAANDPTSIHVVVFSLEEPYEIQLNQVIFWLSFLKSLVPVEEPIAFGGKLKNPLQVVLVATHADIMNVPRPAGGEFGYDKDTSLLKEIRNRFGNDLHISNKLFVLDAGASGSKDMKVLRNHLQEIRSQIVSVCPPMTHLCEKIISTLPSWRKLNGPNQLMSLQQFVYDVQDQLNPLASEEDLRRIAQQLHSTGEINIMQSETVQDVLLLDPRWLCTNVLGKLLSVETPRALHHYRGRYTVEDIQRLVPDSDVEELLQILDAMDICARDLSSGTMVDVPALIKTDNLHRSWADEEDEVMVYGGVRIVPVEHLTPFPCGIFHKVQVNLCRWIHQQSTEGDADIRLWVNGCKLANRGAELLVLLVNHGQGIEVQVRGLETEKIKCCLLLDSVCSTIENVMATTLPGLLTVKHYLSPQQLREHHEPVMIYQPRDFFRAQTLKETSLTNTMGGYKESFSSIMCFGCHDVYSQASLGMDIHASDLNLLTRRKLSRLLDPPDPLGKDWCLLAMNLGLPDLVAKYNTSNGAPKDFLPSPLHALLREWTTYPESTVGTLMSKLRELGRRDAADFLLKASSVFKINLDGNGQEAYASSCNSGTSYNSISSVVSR

Usually inhibition stands for the drop in the measured response relative to a control, in per cent. In the case of `NCc1ccc(-c2nc(-c3ccc(Cl)c(O)c3)c(-c3ccncc3)[nH]2)cc1`, the inhibition was 1.16% in assay [1]; 3.34% in assay [2]; 5.14% in [3]; -0.41% in assay [4]; -0.56% in [5]; 15.5% in assay [6]. The inhibition in assay [7] is 30.9%; in assay [8], 2.03%; in assay [9], 2.6%; in assay [10] it was 0.33%.
`O=C(Nc1n[nH]c2nc(-c3ccco3)c(Br)cc12)C1CC1`: the inhibition in assay [1] was 4.49%; in assay [2], -0.15%; in [3], 1.73%; in assay [4], 1.86%; in assay [5] it was 1.26%; in [6], 2.91%. For the same molecule, the inhibition was 3.6% in assay [7], 2.45% in assay [8], 2.7% in assay [9] and 4.8% in [10].
As to `CS(=O)(=O)CCNCc1ccc(-c2ccc3ncnc(Nc4ccc(OCc5cccc(F)c5)c(C(F)(F)F)c4)c3c2)o1`, the inhibition in assay [1] was 12.3%; in assay [2] it was 3.73%; in [3], 0.98%; in [4] it was 4.67%; in assay [5] it was 4.5%; in assay [6], 10%. Moreover, the inhibition in assay [7] is 11.2%; in assay [8] it was 3.68%; in assay [9], 3.33%; in assay [10], 1.95%.
Consider `CCn1c(-c2nonc2N)nc2cnc(Oc3cccc(NC(=O)c4ccc(OCCN5CCOCC5)cc4)c3)cc21`, for which the inhibition in [1] was -1.31%; in assay [2] it was 0.99%; in assay [3], 2.71%; in [4] it was 1.4%; in [5], 0.54%; in assay [6] it was 3.45%. Besides, the inhibition in assay [7] was found to be 3.54%; in [8], 3.31%; in assay [9], 13.3%; in assay [10], 0.46%.
Consider `COc1cc2ncn(-c3cc(O[C@@H](C)c4ccccc4Cl)c(C(N)=O)s3)c2cc1OC`, for which the inhibition in assay [1] was 8.9%; in [2] it was -1.19%; in assay [3] it was 3.6%; in assay [4] it was 5.43%; in [5], 5%; in assay [6], 9.03%. Further, the inhibition in [7] was 10.9%; in assay [8], 4.26%; in assay [9] it was 9.07%; in assay [10] it was 4.06%.
`Nc1ncnc2occ(-c3ccc(NC(=O)Nc4cc(C(F)(F)F)cc(C(F)(F)F)c4)cc3)c12`: the inhibition in [1] worked out at 3.18%; in assay [2], 0.95%; in assay [3], 1.34%; in assay [4], 0.92%; in assay [5], 0.1%; in [6], 2.58%. Besides, the inhibition is 4.92% in assay [7], 0.83% in assay [8], -0.19% in [9] and 3.3% in assay [10].
For `O=C1NC(=O)C(c2cccc(Cl)c2)=C1Nc1ccc(O)c(Cl)c1`, the inhibition was 2.13% in assay [1]; -0.44% in [2]; -0.92% in [3]; 0.03% in assay [4]; 0.04% in [5]; -0.58% in [6]. In addition, the inhibition amounted to 1.59% in assay [7], 2.1% in assay [8], 15.6% in assay [9] and 5.22% in [10].
With `CS(=O)(=O)CCN(CC#N)Cc1ccc(-c2ccc3ncnc(Nc4ccc(OCc5cccc(F)c5)c(Cl)c4)c3c2)o1`, the inhibition is -1.52% in assay [1]; -4.32% in assay [2]; -2.59% in [3]; 0.26% in [4]; 0.64% in assay [5]; 0.54% in assay [6]. For the same molecule, the inhibition in assay [7] is -0.02%; in assay [8] it was 0.76%; in assay [9], -0.29%.
In the case of `COc1cc2ncn(-c3cc(OCc4ccccc4C(F)(F)F)c(C(N)=O)s3)c2cc1OC`, the inhibition in assay [1] is -4.22%; in [2], -2.49%; in assay [3], -0.6%; in assay [4], 2.27%; in assay [5] it was 1.47%; in [6], 4.71%. Besides, the inhibition in assay [7] is 4.41%; in assay [8], 4.83%; in [9] it was 22.1%; in assay [10], 5.55%.
`CCn1c(-c2nonc2N)nc2c(N3CCCC3)nccc21`: the inhibition is 0.8% in assay [1]; -6.15% in [2]; 4.26% in assay [3]; -1.28% in assay [4]; -1.63% in assay [5]; -0.94% in assay [6]. Moreover, the inhibition is -1.73% in assay [7], 0.71% in assay [8], 2.75% in assay [9] and 1.92% in [10].
For `CCn1c(-c2nonc2N)nc2cncc(C(=O)N3CC[C@H](N)C3)c21`, the inhibition in [1] was 8.64%; in assay [2], 0.17%; in [3] it was -0.36%; in [4], 1.77%; in assay [5], 1.78%; in assay [6], 3.01%. For the same molecule, the inhibition in assay [7] came to 4.01%; in assay [8] it was 4.67%; in [9], 12.8%; in assay [10], 3.75%.
Turning to `Fc1cccc(COc2ccc(Nc3ncnc4sc(-c5cccs5)cc34)cc2Cl)c1`, the inhibition is -9.5% in [1]; -1.25% in assay [2]; 2.62% in assay [3]; -2.05% in assay [4]; -2.63% in assay [5]; -4.76% in [6]. Further, the inhibition in assay [7] is -5.22%; in assay [8], 0.88%; in assay [9], 2.73%; in assay [10] it was 0.02%.
With `Cc1cc(O)cc(C)c1/C=C/c1cncc(-c2nn[nH]n2)c1`, the inhibition is 3.95% in assay [1]; -1.23% in assay [2]; -3.21% in [3]; 2.39% in [4]; 1.49% in [5]; 6.11% in assay [6]. Moreover, the inhibition in assay [7] is 4.25%; in assay [8], 4.55%; in [9], 5.09%; in assay [10], 5.87%.
`CN1CCC(C(=O)Nc2n[nH]c3nnc(-c4ccccc4)cc23)CC1`: the inhibition was -2.32% in assay [1]; 0.57% in assay [2]; -0.83% in [3]; -0.36% in assay [4]; -0.73% in [5]; -1.34% in [6]. In addition, the inhibition in [7] is -1.95%; in assay [8] it was 4.01%; in assay [9], 5.96%; in [10] it was 3.75%.
For `COc1ccc2cc(-c3c(-c4ccncc4)nc(-c4ccc([S+](C)[O-])cc4)n3C)ccc2c1` (centres undefined), the inhibition in assay [1] is 4.63%; in [2] it was 0.5%; in [3], 5.77%; in [4], 1%; in assay [5] it was 0.92%; in assay [6], 2.16%. Moreover, the inhibition in assay [7] worked out at 2.35%; in assay [8], 3.1%; in [9], 3.73%; in assay [10], 2.34%.
Take `CNC(=O)c1cncc(/C=C/c2c(Cl)cccc2Cl)c1`: the inhibition in assay [1] is 0.5%; in [2], -4.5%; in assay [3], -0.73%; in assay [4], 0.7%; in assay [5], 2.98%; in [6] it was 2.14%. In addition, the inhibition is 1.96% in [7], 2.05% in assay [8], 2.47% in assay [9] and 1.82% in [10].
On to `Cc1ccc(NC(=O)c2ccnc(N3CCCC3)c2)cc1-c1ccc(C(=O)NCC2CC2)cc1`, for which the inhibition in assay [1] was 5.74%; in assay [2], -1.99%; in assay [3], -0.35%; in assay [4] it was 0.7%; in assay [5], 1.5%; in assay [6] it was 19.9%. For the same molecule, the inhibition in assay [7] turned out to be 30.2%; in assay [8], 5.49%; in assay [9], 8.31%; in assay [10] it was 6.19%.
Consider `Nc1ncnc2occ(-c3ccc(NC(=O)Nc4cccc(C(F)(F)F)c4)cc3)c12`, for which the inhibition was found to be 4.16% in assay [1]; 0.41% in [2]; 1.61% in assay [3]; 3.79% in assay [4]; 3.15% in [5]; 9.11% in assay [6]. Besides, the inhibition in assay [7] stood at 20.7%; in assay [8], 3.95%; in assay [9], 8.44%; in assay [10], 3.75%.
As to `O=C1NC(=O)C(N2CCc3ccccc32)=C1c1ccc(Cl)cc1`, the inhibition in assay [1] was 13.8%; in [2] it was 1.5%; in assay [3] it was 1.94%; in [4] it was 4.64%; in assay [5], 5.01%; in [6], 10.4%. For the same molecule, the inhibition in assay [7] worked out at 10.3%; in assay [8], 3.93%; in [9] it was 5.85%; in [10], 5.98%.
